Test results from PubChem BioAssay (NCI).
The panel holds about 83,000 compounds, 20% with a hit somewhere; the sample as a whole holds those more often.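 Compound tested at a single concentration for 48 hours in 96-well plates; a percent growth value below 10 was scored as active.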 Values without a mark were called inactive. Calls of active or inactive are those of the source.

What was measured:
Experiment in all cases: NCI-60 one-dose screen, 48 h (100 = growth as untreated, 0 = no growth, -100 = all killed)
Settings in all cases: 10 µM unless noted
HCT-15 colon = system: HCT-15 colon
HT29 colon = system: HT29 colon
SNB-75 CNS = system: SNB-75 CNS
SNB-19 CNS = system: SNB-19 CNS
U251 CNS = system: U251 CNS
PC-3 prostate = system: PC-3 prostate
SK-MEL-5 melanoma = system: SK-MEL-5 melanoma
UACC-62 melanoma = system: UACC-62 melanoma
LOX IMVI melanoma = system: LOX IMVI melanoma
SK-MEL-28 melanoma = system: SK-MEL-28 melanoma
SK-MEL-2 melanoma = system: SK-MEL-2 melanoma
EKVX NSCLC = system: EKVX NSCLC
SN12C renal = system: SN12C renal
UO-31 renal = system: UO-31 renal
TK-10 renal = system: TK-10 renal
ACHN renal = system: ACHN renal
CAKI-1 renal = system: CAKI-1 renal
A498 renal = system: A498 renal
MOLT-4 leukemia = system: MOLT-4 leukemia
CCRF-CEM leukemia = system: CCRF-CEM leukemia

| SMILES | growth (HCT-15 colon) [%] | growth (HT29 colon) [%] | growth (SNB-75 CNS) | growth (SNB-19 CNS) [%] | growth (U251 CNS) | growth (PC-3 prostate) [%] | growth (SK-MEL-5 melanoma) [%] | growth (UACC-62 melanoma) [%] | growth (LOX IMVI melanoma) | growth (SK-MEL-28 melanoma) [%] | growth (SK-MEL-2 melanoma) [%] | growth (EKVX NSCLC) | growth (SN12C renal) [%] | growth (UO-31 renal) | growth (TK-10 renal) | growth (ACHN renal) [%] | growth (CAKI-1 renal) | growth (A498 renal) | growth (MOLT-4 leukemia) | growth (CCRF-CEM leukemia) [%] |
| --- | --- | --- | --- | --- | --- | --- | --- | --- | --- | --- | --- | --- | --- | --- | --- | --- | --- | --- | --- | --- |
| COc1cc(-c2nn(C(C)(C)C)cc2-c2ccnc(NCCCNS(=O)(=O)c3ccccc3)n2)ccc1Cl | 60.1 | 70.3 | 49.1% | 97.2 | 91.7% | 54.8 | 72.7 | 78.4 | 62.7% | 93 | 89.6 | 36.5% | 52 | 39.4% | 66% | 77.2 | 27% | 31.2% | 59.6% |  |
| N/C(=N\C(N)=N\c1nc2ccccc2s1)c1ccc2ccccc2c1 | 69 | 104 | 48.5% | 94.7 | 47.9% | 50.6 | 97.4 | 93.4 | -45.7% (active) | 95.5 | 97.7 | 47.9% | 75.3 | 23.4% | 126% | 78.4 | 36.4% | 96.9% | 60.6% |  |
| Nc1ncc(-c2ccc3ncnc(N4CCc5cc(F)c(Cl)cc54)c3c2)cn1 | 18.2 | 24.1 | -32.2% (active) | 43 | 45% | 10.5 | 29.2 | 22.2 | 9.68% (active) | 40.5 | 17.1 | -9.64% (active) | 17.9 | 7.96% (active) | -15% (active) | 13.4 | -9.07% (active) | -80.7% (active) | -20.9% (active) |  |
| COc1ccc(/C=C(/C)c2ccc3ccc(OC)cc3[o+]2)c(O)c1 | 22.5 | 44.7 | 85.6% | 82.4 | 84.6% | 41.7 | 61.6 | 50.9 | -15.8% (active) | 96 | 94.3 | 55.8% | 85.5 | 69.4% | 174% | 70.2 |  | 110% | 34.7% | 11.2 |
| Nc1nc(Nc2ccccc2SSc2ccccc2Nc2nc(N)nc(-c3ccccc3)n2)nc(-c2ccccc2)n1 | 48.5 | 111 | 55.7% | 74.5 | -22.7% (active) | 42.9 | 89.2 | 76.3 | -34.3% (active) | 93.9 | 106 | 47.1% | 77.8 | -12.6% (active) | 101% | 55.8 | 25.2% | 78.7% | 50.7% |  |
| CC/C(=C/c1c(O)cccc1OC)c1ccc2c(OC)cccc2[o+]1 | 92.2 | 110 | 98.8% | 99.4 | 99.5% | 95.3 | 104 | 90.6 | 95% | 97.3 | 107 | 97.9% | 96.9 | 93.5% | 121% | 99.2 |  | 102% | 104% | 102 |
| O=C(CN1CCN(c2cc(=O)n(-c3ccccc3)c3ccccc23)CC1)Nc1cccc(C(F)(F)F)c1 | 48.5 | 70.8 | 65.5% | 70.9 | 71.6% | 42.1 | 14.4 | 57.2 | 66.1% |  | 92 | 42.9% | 75.9 | 33% | 74.4% | 58.5 | 56.9% | 52.9% | 34.8% | 53.4 |
| CCOC(=O)c1c(Nc2ccccc2)nn2c(-c3ccc(Cl)cc3)ccnc12 | 77.8 | 83.7 | 88% | 72.1 | 81.5% | 80.5 | 80.2 | 82.8 | 64.5% | 87.2 |  | 88.9% | 83.9 | 64.8% | 98.1% | 47.2 | 56.1% |  | 86% | 16.2 |
